The values below come from PubChem BioAssay.

For assay [1], the system named is Wnt5a (protein binding on small-molecule microarray). Description: Wnt5a binders on small-molecule microarray, primary screen, biophysical, 635/667 nm fluorescence (AID 1142).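 Note: fluorescence read at 667 nm with signal to noise per printed feature.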 The settings on record: 635 nm fluorescence, higher = more signal.
A short description of assay [2]: cell viability in Huh7 cells, primary screen, cytotoxicity control for HCV replication inhibitor project, CellTiter-Glo luminescence, basal, 48 h (AID 1143).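 Note: Huh7 hepatoma cells carrying a hepatitis C replication reporter with no stimulus; test concentration not given here.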 The settings on record: Huh7 HCV replicon, higher = more signal, called active from +8 up or from −8 down.
Assay [3] can be described thus: CREB reporter modulators without forskolin, primary screen, cell-based, PC12, CRE-LacZ reporter, unstimulated (AID 1145). The settings on record: no forskolin, luminescence, 4.5 h, higher = more signal, called active from +8 up or from −8 down.
Assay [4] is described as follows: CREB reporter modulators under forskolin, primary screen, cell-based, PC12, CRE-LacZ reporter, forskolin-stimulated (AID 1146).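 Note: PC12 cells with 6xCRE LacZ reporter stimulated by forskolin 10 µM; beta-galactosidase reporter signal reflecting CREB driven transcription.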 The note with it: luminescence, 4.5 h, higher = more signal, called active from +8 up or from −8 down.
Assay [5] has as its target Streptavidin (Streptomyces avidinii) (UniProt P22629). Description: streptavidin binders on small-molecule microarray, primary screen, artefact control for SMM compound annotation, biophysical, 635/667 nm fluorescence (AID 1147).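 Note: signal reflects streptavidin binding to arrayed compounds as a control protein.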 The settings on record: streptavidin binding, higher = more signal.
Assay [6] can be described thus: small-molecule binders of probe aInhba, primary screen, biochemical, small-molecule microarray, 635/667 nm fluorescence (AID 1148).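 Note: score merges 667nm spot fluorescence with signal-to-noise for antibody binding to printed compounds.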 The settings on record: higher = more signal.
In assay [7] the target is Torsin-1A (Homo sapiens) (UniProt O14656). Description: torsin A binders from cell lysate, primary screen, small-molecule microarray, wild-type, 635/667 nm (AID 1149). The note with it: COS7 hTOR1A-WT lysate, 635 nm fluorescence, higher = more signal.
Assay [8] shares this target. Description: small-molecule binders of mutant TOR1A in lysate, primary screen, cell lysate, small-molecule microarray, COS7 lysate, 635/667 nm fluorescence (AID 1150).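 Note: score pools 667 nm emission and signal to noise measuring lysate protein binding.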 The settings on record: COS7 hTOR1A mutant lysate, 635 nm fluorescence, higher = more signal.
The test system of assay [9] is Sonic hedgehog protein (Shh). Description: small-molecule binders of Shh protein, primary screen, biochemical, small-molecule microarray, 635/667 nm fluorescence (AID 1151).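 Note: Shh protein binding to compounds spotted on small-molecule microarray slides; score combines spot fluorescence intensity with signal-to-noise across triplicate slides.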 The settings on record: small-molecule microarray binding, 635 nm fluorescence; higher = more signal.
Assay [10] in a line: E. coli DRC41 culture turbidity changes, primary screen, E. coli filamentation inducer project, strain DRC41, OD650, 48 h (AID 1152).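 Note: E. coli MC1000 strain DRC41 lacking acrAB efflux pump and sulA.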 The note with it: E. coli DRC41 (acrAB sulA), higher = more signal, called active from +8 up or from −8 down.
The nature of assay [11]: small-molecule binders of probe aLefty1, primary screen, biochemical, small-molecule microarray, 635/667 nm fluorescence (AID 1153).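 Note: score merges spot fluorescence with signal-to-noise ratio from the scanned slide images.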 The settings on record: higher = more signal.
A short description of assay [12]: PSAC antagonists in infected red cells, primary screen, cell-based, P. falciparum Indochina, OD700, 1 h (AID 1154). The note with it: P. falciparum Indochina infected RBC osmotic lysis, higher = more signal, called active from +8 up or from −8 down.
Assay [13] can be described thus: PSAC antagonists in infected red cells, primary screen, cell-based, P. falciparum Indochina, OD700, 2 h (AID 1155).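 Note: lysis reports solute entry through the parasite surface anion channel PSAC; channel blockers reduce lysis of infected cells.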 The note with it: P. falciparum Indochina infected erythrocytes, osmotic lysis OD700; higher = more signal, called active from +8 up or from −8 down.
Assay [14] in a line: osmotic lysis modulators in infected erythrocytes, primary screen, PSAC antagonist project, cell-based, P. falciparum Indochina, OD700, 3 h (AID 1156). The settings on record: higher = more signal, called active from +8 up or from −8 down.
A short description of assay [15]: PSAC antagonists in infected red cells, primary screen, cell-based, P. falciparum Indochina, OD700, 18 h (AID 1157). The settings on record: P. falciparum Indochina infected erythrocytes, osmotic lysis OD700, 18 h; higher = more signal, called active from +8 up or from −8 down.
A short description of assay [16]: modulators of S6 phosphorylation in cells, primary screen, cell-based, A549, cytoblot, luminescence, serum-stimulated (AID 1158).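 Note: serum-stimulated A549 lung adenocarcinoma cells; signal is phosphorylated S6 detected by cytoblot immunostaining with HRP secondary.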 The note with it: A549 phospho-S6 cytoblot, 5 h, higher = more signal.
Assay [17] has as its target NADPH oxidase 2 (Homo sapiens) (UniProt P04839). Kind of assay: NOX2-dependent H2O2 signal modulators, primary screen, NOX inhibitor project, cell-based, HEK293-NOX2, PMA-stimulated, Amplex Red fluorescence (AID 1159). Note: test concentration not given here. The settings on record: 45 min, higher = more signal, called active from +8 up or from −8 down.
In assay [18] the target is NADPH oxidase 4 (Homo sapiens) (UniProt Q9NPH5). Description: NOX4-dependent H2O2 signal modulators, primary screen, NOX inhibitor project, cell-based, HEK293-NOX4, tetracycline-induced, Amplex Red fluorescence (AID 1160). The note with it: 45 min, higher = more signal, called active from +8 up or from −8 down.
In assay [19] the target is NADPH oxidase 5 (Homo sapiens) (UniProt Q96PH1). Description: NOX5-dependent H2O2 signal modulators, primary screen, NOX inhibitor project, cell-based, HEK293-NOX5, Amplex Red fluorescence (AID 1161). The note with it: HEK293-NOX5, ionomycin, 45 min, higher = more signal.
The nature of assay [20]: A549 cell viability effects, profiling panel, calcein-AM fluorescence, 48 h, basal (AID 1162). Note: test concentration not given here. The settings on record: higher = more signal.

Active and inactive are the calls of the source.

Sequence of NADPH oxidase 4 (Homo sapiens) (Q9NPH5 whole entry, looked up): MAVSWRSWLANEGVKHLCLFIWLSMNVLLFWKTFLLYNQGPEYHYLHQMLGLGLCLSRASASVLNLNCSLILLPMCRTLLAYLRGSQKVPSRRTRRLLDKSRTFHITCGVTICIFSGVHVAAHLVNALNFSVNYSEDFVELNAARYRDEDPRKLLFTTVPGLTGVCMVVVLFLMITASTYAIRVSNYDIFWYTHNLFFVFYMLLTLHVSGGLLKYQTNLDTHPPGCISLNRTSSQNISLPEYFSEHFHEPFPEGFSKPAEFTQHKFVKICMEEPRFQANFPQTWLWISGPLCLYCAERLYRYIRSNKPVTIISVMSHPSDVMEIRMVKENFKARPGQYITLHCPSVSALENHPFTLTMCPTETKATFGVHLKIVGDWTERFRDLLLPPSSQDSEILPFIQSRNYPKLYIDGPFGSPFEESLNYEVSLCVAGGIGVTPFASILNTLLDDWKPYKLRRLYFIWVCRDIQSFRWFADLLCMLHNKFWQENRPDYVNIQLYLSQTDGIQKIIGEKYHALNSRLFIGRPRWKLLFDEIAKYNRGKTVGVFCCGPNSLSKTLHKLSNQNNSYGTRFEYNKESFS
Sequence of Streptavidin (Streptomyces avidinii) (P22629 whole entry, looked up): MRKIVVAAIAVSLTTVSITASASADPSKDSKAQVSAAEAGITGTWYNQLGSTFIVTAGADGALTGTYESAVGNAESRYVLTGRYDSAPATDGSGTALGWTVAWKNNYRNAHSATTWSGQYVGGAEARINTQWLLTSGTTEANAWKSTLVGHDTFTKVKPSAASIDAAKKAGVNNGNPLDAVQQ
Sequence of NADPH oxidase 5 (Homo sapiens) (Q96PH1 whole entry, looked up): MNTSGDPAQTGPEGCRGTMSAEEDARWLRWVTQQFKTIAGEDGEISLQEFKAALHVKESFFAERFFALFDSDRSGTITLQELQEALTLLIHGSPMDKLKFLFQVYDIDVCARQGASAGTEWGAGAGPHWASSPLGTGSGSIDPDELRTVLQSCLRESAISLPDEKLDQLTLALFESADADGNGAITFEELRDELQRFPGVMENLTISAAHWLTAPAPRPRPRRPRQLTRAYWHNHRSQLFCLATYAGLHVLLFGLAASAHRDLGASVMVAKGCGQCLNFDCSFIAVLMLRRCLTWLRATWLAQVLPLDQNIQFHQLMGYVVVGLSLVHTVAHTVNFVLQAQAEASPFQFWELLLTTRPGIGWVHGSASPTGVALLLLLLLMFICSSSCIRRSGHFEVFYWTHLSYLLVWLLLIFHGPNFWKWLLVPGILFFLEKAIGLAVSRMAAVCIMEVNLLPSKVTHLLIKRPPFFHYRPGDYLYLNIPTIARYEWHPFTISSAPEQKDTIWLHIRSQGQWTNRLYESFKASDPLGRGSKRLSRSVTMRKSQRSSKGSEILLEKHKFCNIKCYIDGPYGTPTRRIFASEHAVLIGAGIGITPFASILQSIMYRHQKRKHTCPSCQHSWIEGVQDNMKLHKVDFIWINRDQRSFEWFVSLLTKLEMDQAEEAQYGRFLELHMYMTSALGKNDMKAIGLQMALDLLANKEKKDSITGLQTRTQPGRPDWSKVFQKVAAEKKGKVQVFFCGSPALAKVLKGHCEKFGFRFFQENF
Sequence of Torsin-1A (Homo sapiens) (O14656 whole entry, looked up): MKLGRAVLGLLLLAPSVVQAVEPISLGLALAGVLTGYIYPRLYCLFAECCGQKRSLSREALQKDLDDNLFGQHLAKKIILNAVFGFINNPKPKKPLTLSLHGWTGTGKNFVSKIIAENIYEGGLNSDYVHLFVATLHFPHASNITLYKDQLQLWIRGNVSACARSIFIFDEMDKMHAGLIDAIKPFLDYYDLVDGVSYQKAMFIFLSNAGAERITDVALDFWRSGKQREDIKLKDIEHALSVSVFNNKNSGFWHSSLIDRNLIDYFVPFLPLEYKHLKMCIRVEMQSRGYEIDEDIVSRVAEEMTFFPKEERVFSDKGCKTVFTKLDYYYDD
Sequence of NADPH oxidase 2 (Homo sapiens) (P04839 whole entry, looked up): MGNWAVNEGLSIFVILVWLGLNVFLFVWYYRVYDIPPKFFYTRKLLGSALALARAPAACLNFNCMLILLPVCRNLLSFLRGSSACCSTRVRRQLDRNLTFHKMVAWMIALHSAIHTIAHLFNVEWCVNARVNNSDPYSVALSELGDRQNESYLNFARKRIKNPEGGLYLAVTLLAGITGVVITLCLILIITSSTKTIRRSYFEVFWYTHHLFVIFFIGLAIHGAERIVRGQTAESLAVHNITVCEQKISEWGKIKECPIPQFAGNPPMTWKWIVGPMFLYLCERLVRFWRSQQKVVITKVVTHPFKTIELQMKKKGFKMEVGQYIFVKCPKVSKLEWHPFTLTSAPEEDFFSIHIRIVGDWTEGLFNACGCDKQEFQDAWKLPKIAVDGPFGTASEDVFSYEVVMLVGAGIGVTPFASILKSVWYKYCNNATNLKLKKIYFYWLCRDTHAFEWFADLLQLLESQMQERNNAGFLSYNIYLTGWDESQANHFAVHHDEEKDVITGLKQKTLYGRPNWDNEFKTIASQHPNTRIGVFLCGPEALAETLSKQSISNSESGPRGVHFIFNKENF

Regarding `C=C(CCCC)/C(=C/C[C@H](OC(=O)c1ccncc1)c1ccc(CO)o1)c1cnc2ccccc2c1`, the composite z-score in assay [1] was found to be 0.216; in assay [5], 0.783; in assay [6] it was 0.212; with Torsin-1A (Homo sapiens) [7] it was 0.378; with Torsin-1A (Homo sapiens) [8], 0.324; in assay [9], 1.95. The composite z-score in assay [11] stood at 0.301. The z-score was -0.807 (inactive) in [2]; 3.77 (inactive) in assay [3]; -1.24 (inactive) in assay [4]; 0.822 (inactive) in assay [10]; 7.89 (inactive) in [12]; -0.0845 (inactive) in assay [13]. For the same compound, the z-score in assay [14] is 1.04 (inactive); in assay [15] it was -1.01 (inactive); in assay [16], -0.367; in assay [17], 2.49 (inactive); in assay [18], 1.15 (inactive); in [19], 0.737. For the same compound, the z-score in assay [20] was 0.942.
Consider `O=C1O[C@H](c2ccccc2)[C@H](c2ccccc2)N2[C@H]1[C@@H](C(=O)NC[C@H](O)c1ccccc1)[C@]1(C(=O)Nc3ccc(C#CC4(O)CCCCCC4)cc31)[C@H]2c1ccc(O)cc1`, for which the composite z-score in [1] was found to be 0.195; in assay [5], 0.26; in assay [6], 0.0377; with Torsin-1A (Homo sapiens) [7] it was 0.704; with Torsin-1A (Homo sapiens) [8], 1.02; in assay [9], 1.27. Further, in [11], the composite z-score worked out at 0.0495. Moreover, the z-score in assay [2] is -2.13 (inactive); in assay [3] it was -0.0607 (inactive); in [4], -0.58 (inactive); in assay [10], 1.46 (inactive); in assay [12], 0.519 (inactive); in assay [13], 0.447 (inactive). Further, the z-score is 0.001 (inactive) in [14]; -0.181 (inactive) in assay [15]; 0.381 in [16]; 1.68 (inactive) in assay [17]; 0.753 (inactive) in assay [18]; 1.58 in assay [19]. Also, in [20], the z-score was 0.97.
In the case of `C=C(COC)C(=O)CC[C@@H](OC(=O)c1ccccc1-c1ccccc1C(=O)O)c1cccc(OCCO)c1`, the composite z-score in assay [1] was 0.0174; in assay [5], -0.52; in assay [6], -0.128; with Torsin-1A (Homo sapiens) [7], 0.785; with Torsin-1A (Homo sapiens) [8], 0.455; in [9], 0.404. This compound had a composite z-score in assay [11] of -0.144. Besides, the z-score in assay [2] is 0.483 (inactive); in [3] it was 2.37 (inactive); in assay [4], 0.0416 (inactive); in [10], 0.908 (inactive); in [12], 8.07 (active); in assay [13], 1.28 (inactive). Also, the z-score in assay [14] was 1.28 (inactive); in [15] it was 0.236 (inactive); in assay [16], -0.178; in assay [17], 3.24 (inactive); in assay [18], 1.34 (inactive); in [19], -0.986. Besides, the z-score in [20] was 0.467.
On to `NC(=O)NCC#Cc1ccc2c(c1)[C@]1(C(=O)N2)[C@H](c2ccc(OCCO)cc2)N2[C@H](c3ccccc3)[C@H](c3ccccc3)OC(=O)[C@H]2[C@@H]1C(=O)Nc1nc2ccccc2s1`, for which the composite z-score in assay [1] is 0.151; in assay [5], 0.453; in assay [6], 0.0253; in the assay with Torsin-1A (Homo sapiens) [7] it was -0.033; in the assay with Torsin-1A (Homo sapiens) [8], 0.254; in assay [9], 0.0186. In addition, the composite z-score in [11] came to 0.122. In addition, the z-score in [2] was -0.0246 (inactive); in [3] it was -0.0246 (inactive); in [4], 0.625 (inactive); in assay [10], 2 (inactive); in assay [12] it was 2.5 (inactive); in assay [13], 2.06 (inactive). The z-score in [14] is 1.53 (inactive); in assay [15], 1.33 (inactive); in assay [16] it was -0.199; in assay [17], 1.43 (inactive); in assay [18] it was 0.57 (inactive); in [19] it was 1.16. Moreover, in assay [20], the z-score was 0.0942.
`CCCCC(=C=CC[C@@H](O)c1ccc(OCCO)cc1)C[C@@H](O)c1cc(Cl)cc(Cl)c1O`: the composite z-score in assay [1] was 0.145; in assay [5], 0.414; in assay [6], 0.0536; with Torsin-1A (Homo sapiens) [7], -0.0726; with Torsin-1A (Homo sapiens) [8], 1.01; in [9], 0.184. Moreover, the composite z-score in assay [11] was -0.147. Further, the z-score in [2] is -2.71 (inactive); in [3] it was 14.3 (active); in [4] it was -2.04 (inactive); in assay [10] it was 1.55 (inactive); in assay [12], 20.3 (active); in [13] it was 4.24 (inactive). For the same compound, the z-score was 1.41 (inactive) in assay [14]; 0.159 (inactive) in assay [15]; 0.903 in assay [16]; 0.444 (inactive) in assay [17]; 0.55 (inactive) in assay [18]; -1.14 in [19]. Also, in assay [20], the z-score was 2.24.
As to `C=CCN1C(=O)[C@]2(O[C@H](CCn3cc([C@H](O)c4ccccc4)nn3)[C@@H]([Si](C)(C)c3ccc(OC)cc3)[C@@H]2C)c2cc(N3CCOC3=O)ccc21`, the composite z-score was -0.185 in assay [1]; -0.0082 in [5]; -0.224 in assay [6]; 0.772 in the assay with Torsin-1A (Homo sapiens) [7]; 0.76 with Torsin-1A (Homo sapiens) [8]; -0.429 in [9]. Besides, the composite z-score in assay [11] was -0.417. Also, the z-score is -5.33 (inactive) in assay [2]; 2.8 (inactive) in assay [3]; -2.35 (inactive) in assay [4]; 1.46 (inactive) in [10]; 4.38 (inactive) in [12]; -0.527 (inactive) in assay [13]. The z-score was 1.03 (inactive) in [14]; -1.58 (inactive) in assay [15]; 0.348 in assay [16]; -0.122 (inactive) in [17]; 1.61 (inactive) in assay [18]; -2.66 in assay [19]. In addition, the z-score in assay [20] was 0.0522.
As to `C=CCC(OC(C)=O)[C@@H]1[C@@H](N(Cc2ccc(-c3ccccc3)cc2)C(=O)c2ccc(-c3ccccc3)cc2)c2cc(OCCCO)ccc2N1C(=O)c1ccc(-c2ccccc2)cc1` (stereo not given in full), the composite z-score in assay [1] worked out at 0.144; in assay [5] it was 0.222; in assay [6], 0.0439; with Torsin-1A (Homo sapiens) [7], 0.276; in the assay with Torsin-1A (Homo sapiens) [8], 0.0533; in assay [9], 0.107. The composite z-score in assay [11] is -0.0088. The z-score in assay [2] was 0.534 (inactive); in [3], -0.0247 (inactive); in [4] it was -0.426 (inactive); in assay [10] it was 2.03 (inactive); in assay [12] it was 0.568 (inactive); in assay [13], 0.712 (inactive). The z-score was -0.181 (inactive) in [14]; 0.0154 (inactive) in [15]; 0.531 in [16]; 0.844 (inactive) in [17]; 0.967 (inactive) in [18]; 1.17 in [19]. For the same compound, the z-score in assay [20] is 0.444.
For the compound `CC(C)(C)OC(=O)CC[C@@]12N=C(c3ccc(OCCCO)cc3)O[C@@H]1c1ccccc1CN(Cc1ccccc1)C2=O`, the composite z-score in assay [1] is 0.822; in assay [5], 0.197; in assay [6], 0.0756; with Torsin-1A (Homo sapiens) [7], 0.161; in the assay with Torsin-1A (Homo sapiens) [8], -0.0105; in assay [9], 1.04. The composite z-score in assay [11] was 0.33. In addition, the z-score is -4.74 (inactive) in assay [2]; 0.344 (inactive) in assay [3]; -2.32 (inactive) in [4]; 0.71 (inactive) in [10]; 28 (active) in assay [12]; 25.8 (active) in assay [13]. The z-score is 2.02 (inactive) in [14]; 2.14 (inactive) in assay [15]; 0.302 in [16]; 0.622 (inactive) in assay [17]; -0.441 (inactive) in [18]; -1.44 in assay [19]. The z-score in assay [20] was -0.633.
